In the library only some 2.1% were active in any assay of this set; here they are far more common.
Wee1 stabilizer: blocks degradation of human Wee1 kinase; P30291; HeLa Luc-Wee1K328M stability, luciferase luminescence; 100% = proteasome inhibitor MG132 effect; reporter increase, % at 5 µM; 220,000 tested, 1.2% active; AID 1321;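 active means activation above the mean of all tested compounds plus 3 SD, set per screening run, cut at about 8.8% in these data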;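 further: cells exposed to compound for 20 h before luminescence read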
Target sequence (P30291 whole entry K328M): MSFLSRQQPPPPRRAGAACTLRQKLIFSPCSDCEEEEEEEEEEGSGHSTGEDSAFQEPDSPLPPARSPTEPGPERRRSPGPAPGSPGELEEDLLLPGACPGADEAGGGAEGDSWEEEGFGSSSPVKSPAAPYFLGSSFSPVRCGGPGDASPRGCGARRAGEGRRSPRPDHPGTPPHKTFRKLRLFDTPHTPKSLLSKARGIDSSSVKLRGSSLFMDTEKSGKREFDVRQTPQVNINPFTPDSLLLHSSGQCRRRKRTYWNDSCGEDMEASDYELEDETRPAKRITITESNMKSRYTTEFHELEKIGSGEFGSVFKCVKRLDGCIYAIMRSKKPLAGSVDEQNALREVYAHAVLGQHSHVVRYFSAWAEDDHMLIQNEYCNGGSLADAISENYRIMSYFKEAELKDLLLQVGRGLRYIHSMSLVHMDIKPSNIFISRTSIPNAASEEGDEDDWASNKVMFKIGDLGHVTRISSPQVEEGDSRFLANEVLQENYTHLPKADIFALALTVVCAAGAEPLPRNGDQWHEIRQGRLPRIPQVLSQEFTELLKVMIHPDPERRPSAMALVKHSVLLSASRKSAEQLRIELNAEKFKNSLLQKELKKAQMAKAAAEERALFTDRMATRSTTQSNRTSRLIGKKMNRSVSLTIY
KLF5 inh: inhibitors of KLF5 expression; DLD-1 KLF5 promoter-luciferase reporter, luminescence; inhibition, % at 5 µM; 290,000 tested, 0.23% active; AID 1700;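 active means inhibition above a per-plate limit of that plate's mean compound inhibition plus 3 SD, cut at about 60% in these data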;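 further: higher means less KLF5 promoter-driven luciferase light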
HIF act: HIF pathway transcriptional activation; AID 1910; 300,000 tested, 0.32% active; U2OS HRE-luciferase reporter, luminescence; normalized: DMSO 0%, desferrioxamine 100%; activation, % at 7.5 µM (by protocol);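 active means mean activation of at least 10% of the iron chelator positive control signal, with at least half of replicates also reaching 10%; inconclusive means mean and replicate majority disagree about reaching 10%; inactive means mean and most replicates under 10%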
aSyn UTR inh: MLPCN primary screen, SNCA 5' untranslated region | alpha-synuclein 5'UTR reporter, inhibitor activity | inhibition, % (tested at 7.5 µM) | 300,000 tested, 0.82% active | AID 1813; in the data active means inhibition above about 60%; inconclusive means no clear call, values can overlap the other calls;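 further: H4 neuroglioblastoma cells stably carrying SNCA 5'UTR luciferase fusion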
Platelet DG rel: modulates dense granule release in human platelets. human platelet-rich plasma, SFLLRN dense granule ATP release, luminescence. inhibition, %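 (compounds screened at 7.5 µM in platelet-rich plasma)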. 300,000 tested, 0.22% active. AID 1663;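 active means mean replicate score, as percent of positive control, at or above 50; inconclusive means mean below 50 but at least one replicate at or above 50; inactive means mean and every replicate below 50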
Numbers stand for hits; i = inactive; ? = inconclusive; nt = no result shown.

SMILES	Wee1 stabilizer	KLF5 inh	HIF act	aSyn UTR inh	Platelet DG rel
CCN(CC)C1CCN(C(=O)c2ccc(OC3CCN(Cc4ccccn4)CC3)cc2)C1 (centres undefined)	nt	i	i	i	i
O=C(O)c1ccccc1N/N=C\c1ccnc2ccccc12	i	i	i	76	i
O=C(Cn1nnc(-c2ccccc2Cl)n1)N/N=C/c1ccc2c(c1)OCO2	12	i	i	i	i
Cc1ccc(NC(=O)CNC(C)c2ccccc2)cc1 (centres undefined)	nt	i	i	i	i
CCOc1ccc(-c2c(C)n([O-])c3c([n+]2=O)CCCCC3)cc1	8.9	i	i	i	i
O=c1c2c(nc3c(-c4ccc(Cl)cc4)c[nH]n13)CCCC2	i	i	i	66	i
CCCOc1ccc(/C=N/NC(=S)Nc2ccccc2[N+](=O)[O-])c(O)c1	i	i	i	101	i
C/C(=N/NC(=O)c1ccc2c(c1)OCO2)c1ccc(Br)s1	i	i	i	i	i
CCOC(=O)N1CCN(Cc2cc(=O)oc3ccc(Cl)cc23)CC1	i	i	i	i	i
O=C(COC(=O)C1C2CC3OC(=O)C1C3C2)Nc1cccc(Cl)c1 (centres undefined)	nt	i	i	i	i
Cc1ccc(N=Nc2ccc(O)c3ncccc23)cc1	i	i	147.1	86.2	i
Oc1ccc(CN2CCCCC2)c2cccnc12	i	i	i	?	i
OCc1ccc(O)c2ncccc12	i	i	i	66	i
CCOC(=O)c1cnc2c(C)cc(C)cc2c1NCCCN1CCOCC1	nt	i	i	i	i
CCCCC(CCC(=O)O)(C(=O)OCC)c1csc(Nc2ccc(OCC)cc2)n1 (centres undefined)	i	i	i	i	i
COc1ccc(N(C)S(=O)(=O)c2cccc(C(=O)NC3CCCC(C)C3C)c2)cc1 (centres undefined)	nt	nt	i	i	i
CC1CC(C)CN(S(=O)(=O)c2ccc(C(=O)NCCCn3ccnc3)cc2)C1 (centres undefined)	i	i	i	98	i
COc1ccc(C(=O)Nc2cc(=O)n(C)c(=O)n2C)cc1	i	i	i	i	i
COC(=O)c1cc(C)sc1NC(=O)C1CC(=O)NN1Cc1ccccc1 (centres undefined)	i	i	i	i	i
CN1C(=O)NC(c2cccc([N+](=O)[O-])c2)C2=C1CC(C)(C)CC2=O (centres undefined)	nt	i	i	i	i
COc1ccc(C=O)cc1CN1CCCN(Cc2ccccc2F)S1(=O)=O	nt	i	i	i	i
Cc1cccc(C(=O)Nc2nnc(S(=O)(=O)N3CCC(C)CC3)s2)c1	nt	i	i	i	i
COc1cc(C(=O)N2CCN(c3cc(Cl)ccc3Cl)CC2)cc(OC)c1OC	i	i	i	89	i
N#Cc1ccc(-c2csc(NC(=O)c3ccc(S(=O)(=O)N4CCc5ccccc5C4)cc3)n2)cc1	i	i	i	i	i
Cc1ccc(C(=O)N/N=C\C=C\c2ccccc2[N+](=O)[O-])cn1	i	i	i	i	i
SMILES	Wee1 stabilizer	KLF5 inh	HIF act	aSyn UTR inh	Platelet DG rel
CCCn1c(NCCO)nc2ccccc21	i	i	i	i	i
COc1ccc(NC(=O)Nc2ccc(CC(=O)O)cc2)cc1	i	i	27	i	i
CCOC(=O)C(C)Oc1cccc2c(=O)n(CC(=O)NCCc3ccccc3)ccc12 (centres undefined)	i	i	i	i	i
COc1ccc(-c2c(-c3ccc4c(c3)OCO4)noc2C)cn1	nt	i	i	i	i
N#Cc1ncccc1CCc1cccc(Cl)c1	nt	nt	i	i	i
Cn1c(=O)[nH]c(=O)c2cc(C(=O)c3cc(F)ccc3O)cnc21	10.1	i	i	i	i
S=C(NCc1cccnc1)Nc1cccc2ccccc12	i	i	i	i	i
O=C(N/N=C/c1ccccn1)c1ccc(Br)cc1	i	i	15.7	i	i
CCCOc1ccc(/C=N/Nc2ccccc2[N+](=O)[O-])c(O)c1	i	i	i	62	i
O=C(Nc1ccc(F)cc1)c1nc(S(=O)(=O)Cc2ccccc2)ncc1Cl	nt	i	i	66.6	i
Cc1cc(C)c2nc(SCC(=O)N3CC(=O)Nc4ccccc43)c(C#N)cc2c1	i	i	i	66.6	i
Cc1cnc(C(=O)NNC(=O)c2ccc(Br)cc2)cn1	nt	nt	i	i	i
N#CCSc1nnc(-c2ccccc2O)n1Cc1ccccc1	11	i	i	i	i
Cc1ccccc1C(=O)Nc1ccc(N2CCCC2)cc1	10	i	i	i	i
CCC(Cc1ccccc1)NS(=O)(=O)c1c(C)nc2sccn2c1=O (centres undefined)	nt	i	i	i	58.3
COc1ccc(-n2c(O)c(/C=N/Nc3nc(C)cc(C)n3)c3ccccc3c2=O)cc1OC	i	i	i	120	i
c1ccc2c(NCCc3c[nH]c4ccccc34)c3ccccc3nc2c1	nt	i	13	i	i
COc1ccc(-n2c(O)c(/C=N/NS(=O)(=O)c3ccc(C)cc3)c3ccccc3c2=O)cc1OC	i	i	i	i	i
Cc1cc(C(=O)NNC(=O)c2ccc(S(=O)(=O)N(C)C)cc2)c(C)o1	9.5	i	i	i	i
CCCCC(=O)NC(c1ccccc1Cl)c1c(O)ccc2ccccc12 (centres undefined)	i	i	i	i	i
CCOc1ccccc1N1CC(C(=O)Nc2nccs2)CC1=O (centres undefined)	i	i	i	i	51.7
O=C(Nc1nncs1)c1ccc(S(=O)(=O)c2ccccc2)cc1	9.3	i	i	i	i
O=C(NNC(=O)c1ccc(O)c(Cl)c1)c1cccc(S(=O)(=O)N2CCOCC2)c1	nt	nt	i	i	i
COc1cc(/C=N/n2cnnc2)ccc1OCc1ccc(C)cc1	i	i	i	i	62.5
CCOC(=O)N1CCN(Cc2ccc(O)c3ncccc23)CC1	i	i	i	i	i
SMILES	Wee1 stabilizer	KLF5 inh	HIF act	aSyn UTR inh	Platelet DG rel
O=C(Nc1ccccc1)Nc1csc2ccccc12	10	i	i	i	i
Cc1ccccc1NC(=O)CCc1nnc2ccc(N3CCC4(CC3)OCCO4)nn12	nt	i	i	i	i
Cc1ccc(NC(=O)C2(S(=O)(=O)c3ccc(Cl)cc3)CC2)cc1	nt	i	i	i	i
CCCN1CCN(C(=O)C(C)n2nc(C)c3sc4ccccc4c3c2=O)CC1 (centres undefined)	nt	i	i	i	i
OCCN1CCN(Cc2cc(Cl)c3cccnc3c2O)CC1	i	i	i	i	i
C=CCN1C(=O)/C(=C2/Sc3ccccc3N2C)SC1=Nc1ccccc1C	i	i	i	i	i
O=C(N/N=C/c1ccc([N+](=O)[O-])o1)c1cc(-c2ccc(-c3ccccc3)cc2)nc2ccccc12	i	i	i	76	i

Source: PubChem (several laboratories)
